Screening data (PubChem BioAssay)
JMJD2E inh = inhibitors of human JMJD2E histone demethylase | B2RXH2 | AID 2147 | Potency, µM (titrated, usually from 57.1 µM), actives largely listed as inhibitors | JMJD2E catalytic domain, FDH-coupled NADH fluorescence (FDH is formaldehyde dehydrogenase) | 230,000 tested, 1.6% active; also: nearly all actives have a fitted effect of over 50% in size
HPGD block = inhibitors of human 15-hydroxyprostaglandin dehydrogenase (HPGD); Potency, µM, most hits filed as inhibitors; purified HPGD, NADH fluorescence kinetic, PGE2 substrate; 150,000 tested, 4.3% active; P15428
Target sequence (P15428 whole entry, looked up): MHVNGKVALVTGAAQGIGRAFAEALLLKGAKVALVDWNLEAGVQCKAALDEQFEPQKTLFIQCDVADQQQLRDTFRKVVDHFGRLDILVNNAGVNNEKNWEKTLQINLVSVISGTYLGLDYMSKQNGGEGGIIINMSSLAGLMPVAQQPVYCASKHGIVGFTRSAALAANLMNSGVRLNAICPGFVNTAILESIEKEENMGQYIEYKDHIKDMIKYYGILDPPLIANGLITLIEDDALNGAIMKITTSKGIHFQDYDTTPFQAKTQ
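NADH formation kinetics: reaction with 30 uM PGE2 and 1 mM NAD+ (final), 20 nM enzyme, Tris-HCl pH 8 with Tween 20, after 15 min compound preincubation at room temperature. Fluorescence change, last versus first of five reads.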
ALDH1A1 inh = blocks purified human ALDH1A1 activity; Purified ALDH1A1, NADH fluorescence, propionaldehyde substrate; Potency, µM (top dose mostly 75.3 µM), usual class: inhibitors; 220,000 tested, 7.3% active; P00352; AID 1030
PNC assembly inh = blocks assembly of the perinucleolar compartment. 140,000 tested, 3.1% active. activity change (PNC), negative = inhibition, % at 10 µM. PC3M PTB-GFP, PNC prevalence imaging, 16 h; hits give low values. AID 2417;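 active = readout at or below -70, meaning at least 70% loss of cells showing the perinucleolar compartment, a nuclear body marking cancer cells; inconclusive = readout between -30 and a set limit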
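Read-out is percentage of cells bearing a perinucleolar compartment, from automated 20x imaging of fixed, Hoechst-stained PC3M PTB-GFP cells. Cells were seeded 4 h, then exposed 16 h to compound (23 nl of library stock) in duplicate plates.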
Each line names hits and unclear results; the compound was inactive in the other large screens; ! = a repeat was not active. Hits are enriched below; roughly 11% of the tested compounds scored in any of these assays. Unless noted, calls follow the shape of the dose curve; as a rule, active = well fitted inhibition curve with a large enough effect (not every such curve was filed as active); inconclusive = small, poorly fitted or top-dose-only effect, or another doubt; inactive = no such curve, though single readings can be large or run the other way.

O=C(NC(=S)N1CCN(c2ccc([N+](=O)[O-])cc2)CC1)c1ccc(F)cc1	ALDH1A1 inh 7.1µM, PNC assembly inh inconclusive
COC(=O)C1=C(C)Nc2nnnn2C1c1cccs1 (stereo unspecified)	HPGD block 15.8µM, ALDH1A1 inh 2.82µM, PNC assembly inh inconclusive
Cc1cc(N/N=C/c2c(O)ccc3ccccc23)nc(-c2ccccc2O)n1	JMJD2E inh 14µM
COc1ccc2[nH]cc(CCNc3cc(-c4ccc(C(=O)N(C)C)cc4)ncn3)c2c1	none (no result: JMJD2E inh, HPGD block, PNC assembly inh)
COc1cc(C(=O)NC(=S)Nc2ccc(N3CCCC3)cc2)cc(OC)c1OC	JMJD2E inh inconclusive, ALDH1A1 inh 28µM (no result: HPGD block)
Brc1ccc2ncc(Br)cc2c1	none
CCc1ccc(S(=O)(=O)Nc2ccc(O)c(C(=O)O)c2)cc1	ALDH1A1 inh inconclusive (no result: JMJD2E inh, PNC assembly inh)
COc1ccccc1CC(=O)Nc1ccc2c(c1)C(=O)NC2=O	JMJD2E inh inconclusive (no result: HPGD block, PNC assembly inh)
COc1ccc(C(=O)c2ccccc2)c(OCC(=O)NC2CC2)c1	JMJD2E inh inconclusive (no result: HPGD block, PNC assembly inh)
Cc1cccc(N2C(=O)/C(=C/c3cccnc3)SC2=S)c1	none (no result: HPGD block, ALDH1A1 inh, PNC assembly inh)
CCOC(=O)c1ccc(NC(=O)CCC(=O)OC)cc1	none
CCCc1nc(SCc2ccc(Cl)cc2Cl)n[nH]1	HPGD block 15.8µM
CCOC(=O)N1CCN(c2cc(=O)n(-c3ccccc3Cl)c(=O)[nH]2)CC1	none
CC1CCCCN1C(=O)c1cc(F)c(F)cc1Cl (stereo unspecified)	HPGD block 20µM, PNC assembly inh inconclusive
O=C(N[C@H](CO)[C@H](O)c1ccc([N+](=O)[O-])cc1)C(Cl)Cl	ALDH1A1 inh 14µM! (no result: PNC assembly inh)
COc1ccc(-c2cc(C(=O)NN)n(-c3ccccc3)n2)cc1	ALDH1A1 inh 8.9µM
CCCCOC(=O)c1ccc(NC(=O)CSc2nncn2C)cc1	ALDH1A1 inh inconclusive (no result: HPGD block)
Cc1sc(NC(=O)c2cccs2)c(C(N)=O)c1C	HPGD block 25µM, ALDH1A1 inh 11µM
Cc1cc(C(=O)N2CCC(C)CC2)on1	none (no result: HPGD block, ALDH1A1 inh, PNC assembly inh)
Cc1ccc(N=Cc2sc(O)c3ccccc23)cc1	ALDH1A1 inh inconclusive, PNC assembly inh inconclusive
COc1ccc(C2(C(=O)Nc3nncs3)CCCC2)cc1	PNC assembly inh -80.2
Cc1ccc(S(=O)(=O)N2CCN(C(C(=O)Nc3ccc(F)cc3)c3ccccc3)CC2)cc1 (stereo unspecified)	ALDH1A1 inh inconclusive
O=C(COC(=O)c1ccc([N+](=O)[O-])s1)NC(c1ccccc1)c1ccccc1	ALDH1A1 inh 22µM, PNC assembly inh -116
O=C(OCc1ccccn1)c1ccc(COc2ccc3ccccc3c2)o1	none (no result: HPGD block, ALDH1A1 inh, PNC assembly inh)
COc1ccc(NC(=O)C2C3C=CC(C3)C2C(=O)NCc2ccco2)cc1 (stereo unspecified)	HPGD block 25.1µM
COC(=O)C1CCN(c2cc(=O)n(-c3ccccc3Cl)c(=O)[nH]2)CC1	ALDH1A1 inh 18µM, PNC assembly inh inconclusive
O=C(OCc1cc(=O)n2c(n1)sc1ccccc12)c1ccc(O)cc1	HPGD block 14µM
Cc1nn(-c2ccccc2)c(Cl)c1CN(C(=O)CCl)c1cccc2ccccc12	ALDH1A1 inh 28µM
O=C1/C(=C\c2cccs2)N=C(c2cccs2)N1Nc1ccccc1	ALDH1A1 inh 14µM
Cc1cccc(N2CCN(C(=O)c3ccc(NS(=O)(=O)c4c(C)noc4C)cc3)CC2)c1C	ALDH1A1 inh 14µM
Cc1cc(NS(=O)(=O)N(C)C)ccc1C(C)C	HPGD block 16µM, ALDH1A1 inh inconclusive
CN(C)c1ccc(N=Nc2ccccc2C(=O)OCC(=O)NCC2CCCCC2)cc1	none
Cc1nc(N)sc1-c1csc(Nc2ccccc2)n1	ALDH1A1 inh 18µM
